# PubChem BioAssay (NCATS)
# Inconclusive results are not listed. Where a call stands in place of a potency, no number is given. The source made the active and inactive calls. Calls follow the shape of the dose curve; as a rule, active = well fitted inhibition curve with a large enough effect; inconclusive = small, poorly fitted or top-dose-only effect; inactive = no such curve, though single readings can be large or run the other way.
# Legend:
# [1] = test system: Zika virus NS2B-NS3 protease (linked construct); experiment: Primary screen NINDS Rhodamine qHTS for Zika virus inhibitors (AID 1347160); also: nearly all actives have a fitted effect of over 55% in size; also: potency is read from the fitted curve at half-maximal effect
# In short: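 Percent inhibition, normalized to uninhibited and enzyme-free controls, is fitted to a 4-parameter Hill equation. Fluorescence change comes from a 15-min cleavage of 1.5 microM bis-peptide Rhodamine110 substrate by 25 nM linked NS2B-NS3 at room temperature.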
# [2] = test system: Zika virus NS2B-NS3 protease (unlinked complex); experiment: Primary screen GU Rhodamine qHTS for Zika virus inhibitors: Unlinked NS2B-NS3 protease assay (AID 1347159); also: nearly all actives have a fitted effect of over 60% in size
# In short: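 Compounds, tested up to 114 microM, were incubated for 15 minutes with 25 nM unlinked NS2B-NS3 protease at pH 8.0. Cleavage of 1.5 microM Rhodamine110 substrate was then followed by fluorescence for 15 minutes.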
# [3] = Confirmatory screen NINDS Rhodamine qHTS for Zika virus inhibitors (AID 1347161); also: potency is read from the fitted curve at half-maximal effect; nearly all actives have a fitted effect of over 60% in size
# In short: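 Rhodamine110-peptide cleavage (1.5 µM substrate) by 25 nM linked NS2B-NS3 enzyme at pH 8.0 (Tris, Tween 20), after 15 min RT preincubation with compounds; 15-min fluorescence change normalized to controls and Hill-fitted.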
SMILES,Potency [1],Potency [2],Potency [3]
C/C(=C\C(=O)C(C)C1CCC2C3=C(CCC21C)C1(C)CCC(=O)C(C)(C)C1(O)CC3)C(C)(C)O (configuration not stated),14.1 µM (active),–,–
O=C(O)CCc1cccc(O)c1O[C@@H]1O[C@H](CO)[C@@H](O)[C@H](O)[C@H]1O,inactive,–,–
CC(C)=CCC(O)[C@](C)(O)C1[C@H](O)C[C@@]2(C)C3CC=C4C(C[C@H](O)[C@@H](O[C@@H]5O[C@H](CO)[C@@H](O)[C@H](O)[C@H]5O)C4(C)C)[C@]3(C)C(=O)C[C@]12C (some centres not stated),inactive,–,–
CC1=CC(=O)C2C(C)(C)CCC[C@]2(C)[C@H]1CC[C@H](C)CC(=O)O (some centres not stated),inactive,inactive,–
CC1(CO)CCCC2(C)C3COC(=O)C3=CC(O)C12 (configuration not stated),inactive,–,–
C[C@]12CC[C@@H]3c4ccc(O)cc4CC[C@H]3[C@@H]1C[C@@H](O[C@@H]1O[C@H](C(=O)O)[C@@H](O)[C@H](O)[C@H]1O)[C@@H]2O,inactive,–,–
Cc1onc(-c2ccccc2Cl)c1C(=O)N(C)c1ccc(Cl)cc1,inactive,inactive,–
COc1cncc(C#Cc2ccccn2)c1,inactive,inactive,–
COc1cc(O)cc2c1C(=O)OC(C)C2 (configuration not stated),inactive,inactive,–
COc1cc(-c2ccc(O)cc2)c(OC)c(O)c1C1=CC(=O)OC1CC(=O)O (configuration not stated),inactive,inactive,–
C[C@@H]1O[C@@H](O[C@H]2[C@H](O)[C@@H](O[C@@H]3O[C@H](CO)[C@H](O)[C@H](O)[C@H]3O)[C@H](O[C@H]3CC[C@@]4(C)C(CC[C@]5(C)C4CC=C4[C@@H]6CC(C)(C)CC[C@]6(C(=O)O[C@@H]6O[C@H](CO)[C@@H](O)[C@H](O)[C@H]6O)CC[C@]45C)C3(C)C)O[C@@H]2C(=O)O)[C@H](O)[C@H](O)[C@H]1O (some centres not stated),inactive,inactive,–
CC(CC(C)O[C@@H]1O[C@H](CO)[C@@H](O)[C@H](O)[C@H]1O)OC(=O)/C=C/c1ccc(O)cc1 (some centres not stated),12.6 µM (active),–,–
O=C(Cn1c2ccccc2c2nc3n(c(=O)c21)CCS3)N1CCCC1,inactive,–,–
CC(=O)/C=C/[C@H]1[C@](C)(O)[C@@H](O)[C@H](O)C2C(C)(C)CCC[C@@]21C (some centres not stated),inactive,inactive,–
COCC1OC(n2cnc3c(=O)[nH]cnc32)C(O)C1O (configuration not stated),inactive,inactive,–
NC(Cc1c[nH]c2ccc(O)cc12)C(=O)O (configuration not stated),inactive,inactive,–

SMILES,Potency [1],Potency [2],Potency [3]
COC(=O)C1=COC(O[C@@H]2O[C@H](CO)[C@@H](O)[C@H](O)[C@H]2O)C2C(C)C(=O)CC12 (some centres not stated),inactive,inactive,–
COc1cc(/C=C/C(=O)O[C@H]2[C@H](O)[C@@H](CO)O[C@@]2(CO)O[C@H]2O[C@H](CO)[C@@H](O)[C@H](O)[C@H]2O)cc(OC)c1O,inactive,inactive,–
O=C(O)CC(CCc1ccccc1)OC1OC(CO)C(O)C(O)C1O (configuration not stated),inactive,–,–
CC1=C2CC3C(CCC3(C)O)C(C)(O)CC2OC1=O (configuration not stated),–,inactive,44.1 µM (active)
C=C(C)[C@@H]1CC[C@]2(C)CC[C@]3(C)C(CCC4[C@@]5(C)CC[C@H](O)C(C)(C)C5CC[C@]43C)C12 (some centres not stated),inactive,–,–
O=C(/C=C/c1ccc(O)c(O)c1)OC[C@H]1O[C@@H](OC2CCCCC2O)[C@H](O)[C@@H](O)[C@@H]1O (some centres not stated),inactive,–,–
CC1(C(=O)O)CC[C@]2(C(=O)OC3OC(CO)C(O)C(O)C3O)CC[C@]3(C)C(=CCC4[C@@]5(C)CC[C@H](OC6OCC(O)C(O)C6OC6OC(CO)C(O)C(O)C6O)C(C)(C)C5CC[C@]43C)C2C1 (some centres not stated),inactive,inactive,–
COc1ccc(Oc2c(Cl)cnn(C3c4ccccc4-c4ccccc43)c2=O)cc1,inactive,–,–
C=C(C(=O)O)[C@@H]1CC[C@H](C)[C@@H]2CC(=O)C(C)=C2C1,inactive,–,–
COc1ccc(OC2OC(CO[C@@H]3O[C@@H](C)[C@H](O)[C@@H](O)[C@H]3O)C(O)C(O)C2O)cc1OC (some centres not stated),inactive,–,–
Cc1ccccc1-c1cc(N2CCN(C)CC2)ncc1N(C)C(=O)C(C)(C)c1cc(C(F)(F)F)cc(C(F)(F)F)c1,inactive,inactive,–
CC1(C(=O)O)CCCC2(C)C3CCC4CC3(CCC12)CC4C(=O)O (configuration not stated),inactive,inactive,–
O=C(O)C[C@H]1CCC(=O)[C@@H]1C/C=C\CCO,inactive,–,–
C=C(CCO)C(=O)OCC1OCC(OC(=O)C(=C)CCO[C@@H]2O[C@H](CO)[C@@H](O)[C@H](O)[C@H]2O)C(O)C1O (some centres not stated),inactive,–,–
COc1cc(C2Oc3c(OC)cc(/C=C/C(=O)OC4CC(O)(C(=O)O)CC(O)C4O)cc3C2CO)ccc1O (configuration not stated),inactive,inactive,–
